# Only some compounds are listed: those with a hit (about 3.4% of all), similar ones and a draw of the others.
# TEAD-YAP block: TEAD-YAP interaction inhibition | HEK-TIYL cells, TEAD-Gal4/YAP UAS-luciferase luminescence | inhibition, % at 9.12 µM | 1.4% of 640,000 active; in the data active = inhibition above about 32%;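 note: 0% = median of test compound wells and 100% = reference inhibitor wells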
# GPR151 activ: human GPR151 activation; PathHunter beta-arrestin GPR151 cells, luminescence; activation, % at 11.2 µM; 1% of 650,000 active; in the data active = activation above about 4.9%;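 note: 0% = median of compound wells and 100% = cells with positive control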
# MITF inh: blocks human microphthalmia-associated transcription factor | O75030 | AlphaScreen MITF homodimerization, bead proximity signal | inhibition, % at 2.6 µM | 0.91% of 650,000 active | AID 1259374; in the data active = inhibition above about 50%;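 note: 0% = vehicle wells with protein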
# FBW7 act: human FBW7 E3 ligase activation, primary screen; AID 1259310; Q969H0; normalized activity (activation), % at 26.1 µM; 0.13% of 650,000 active; AlphaScreen FBW7–phospho-cyclin E peptide binding, activator screen; in the data active = normalized activity above about 1.9%;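 note: purified mutant Fbw7 with reduced substrate affinity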
# MITF confirm: human MITF inhibition, confirmation; shares compounds with MITF inh; AlphaScreen MITF homodimerization, biotin/His-MITF beads; inhibition, % at 2.6 µM; 16% of 4,700 active; AID 1259372;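 active = inhibition above a cutoff derived from the DMSO control wells, cut at about 28% in these data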;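 note: 0% = MITF dimer wells with DMSO only; inhibitors lower the bead chemiluminescence by keeping MITF from dimerizing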
# AS interf DR: counter-screen: compounds optically interfering with AlphaScreen. shares compounds with MITF inh. AlphaScreen optical interference counterscreen, cell-free. IC50, µM. 6% of 480 active. AID 1259373; call rule not given here
# AS interf ctr: counter-screen: compounds optically interfering with AlphaScreen; shares compounds with MITF inh; LysRS AlphaScreen counterscreen, signal interference, triplicate; inhibition, % at 2.6 µM; 7.6% of 4,700 active;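 active = inhibition above a cutoff derived from the DMSO control wells, cut at about 30% in these data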
# * marks the source's active call; other numbers are inactive results; x = not tested or not shown.
SMILES,TEAD-YAP block,GPR151 activ,MITF inh,FBW7 act,MITF confirm,AS interf ctr,others
Cc1ccc(-c2nnc(Nc3ccc(Cl)c(Cl)c3)c3ccccc23)cc1S(=O)(=O)NCCO,-10,-1,89*,0,3,8,
Cc1ccc(OCCCCN2CCCC2)c([N+](=O)[O-])c1,4,0,83*,0,-8,-2,
CC(=O)Oc1ccc2c(-c3cc4cc(Cl)ccc4oc3=O)cc(=O)oc2c1,4,1,7,0,x,x,
NC(=O)C1CCN(C(=O)c2cc(-c3ccco3)nc3ccccc23)CC1,-1,-2,97*,-1,75*,-11,AS interf DR=>6.7
O=C(NNC(=S)NCc1ccc(Cl)cc1)c1ccccn1,1,4,112*,-1,102*,100*,
CC1CCCC(N2CCN(Cc3ccc([N+](=O)[O-])cc3)CC2)C1 (centres undefined),-14,-1,94*,0,-6,-2,
COCCn1c(SCC#N)nnc1-c1ccccc1,6,1,65*,0,15,18,
Fc1ccc(C(c2nnnn2Cc2ccco2)N2CCN(c3ccccc3)CC2)cc1 (centres undefined),-14,-1,15,0,x,x,
CCCn1cc(NC(=O)c2cc3ccccc3o2)cn1,-55,-1,-9,0,x,x,
O=C(CN1CCN(CC(=O)Nc2ccc(F)cc2)CC1)Nc1ccc(F)cc1,12,0,6,0,x,x,
COc1ccc(N(C)C(=O)CCc2nc(-c3ccc(C)cc3)no2)cc1,12,-1,56*,0,10,-5,
COC1(OC)N=C(N)C2(C#N)C(c3ccc(Cl)cc3)C12C#N (centres undefined),-4,-1,17,0,x,x,
O=C(NCCCN1CCOCC1)c1cc(-c2cccs2)nc2ccccc12,14,0,-5,0,x,x,
CC1CN(Cc2ccc(F)c(F)c2)CC(C)O1 (centres undefined),2,1,61*,1,3,1,
COc1cc(C(=O)N2CCN(Cc3ccccc3[N+](=O)[O-])CC2)cc(OC)c1OC,2,2,67*,0,-17,-4,
COc1ccc(NC(=O)c2sc3nc4ccc(C)cc4cc3c2N)cc1OC,-6,0,65*,0,7,21,
COC(=O)[C@@H]1C[C@H](NC(=O)c2cccc(-c3cccc(F)c3)c2)CN1Cc1ccncc1,-2,0,4,0,x,x,
COc1ccc(Br)cc1/C=C1\N=C(c2cc(Br)ccc2OC)OC1=O,-10,0,13,0,x,x,
COc1ccc2oc(-c3ccc(Cl)cc3)cc(=O)c2c1,-29,0,5,0,x,x,
Fc1ccccc1CNC1CCN(Cc2ccccc2)CC1,0,0,51*,0,-12,0,
Cn1c(Cc2ccc(Cl)cc2)n[nH]c1=S,7,1,-3,0,x,x,
CCC(C)NS(=O)(=O)c1ccc(NC(=O)CN2CCOCC2)cc1 (centres undefined),-8,0,54*,0,3,17,
Nc1ccc(C(=O)Nc2ccc3nc(-c4ccccc4)[nH]c3c2)cc1,-37,3,-15,0,x,x,
O=C(CSc1ccc(-c2ccccn2)nn1)c1ccccc1,-44,0,53*,-2,88*,100*,
CC1=C(C(=O)OCCOc2ccccc2)C(c2cccc3ccccc23)C2=C(CC(c3ccc(Cl)cc3)CC2=O)N1 (centres undefined),4,4,7,0,x,x,
SMILES,TEAD-YAP block,GPR151 activ,MITF inh,FBW7 act,MITF confirm,AS interf ctr,others
COc1ccccc1N1C(=O)NC2CC1(C)Oc1ccc(Br)cc12 (centres undefined),4,0,2,0,x,x,
O=C(N/N=C/c1ccccc1O)/C(=C\c1cccs1)NC(=O)c1ccccc1,14,1,-42,0,x,x,
CCOc1ccccc1OCCCN1CCN(CC)CC1,1,0,67*,0,9,13,
COCCNC(=S)NNC(=O)C(C)Oc1cc(Cl)ccc1Cl (centres undefined),-5,2,0,0,x,x,
COCCNc1cc(-c2ccncc2)nc(-c2ccccn2)n1,8,-2,6,-1,x,x,
O=C(c1ccc(F)cc1)N1CCN(Cc2ccncc2)CC1,-5,0,63*,0,10,-7,
CC(=O)Nc1cccc(NC(=O)CSc2ccc(-c3ccccn3)nn2)c1,-8,1,84*,0,79*,100*,

# High-throughput results deposited in PubChem BioAssay by The Scripps Research Institute Molecular Screening Center.
